Test [1] deals with UISO. The test is described as follows: qHTS assay to identify novel small-molecules to repurpose for Merkel cell carcinoma treatment (AID 1296009). Note: nearly all actives have a fitted effect of over 60% in size. The note with it: MCC and control cell lines, CellTiter-Glo viability, 72 h; series mostly up to 46 µM. The gist of the method: (§1)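 Cells were incubated with compound for 72 hr at 37 degree celsius before CellTiter-Glo addition. Luminescence was normalized with no-cell wells as full cytotoxicity and DMSO as baseline.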
(In qHTS, concentration-response curves come from the screen itself.)

In test [2] the test system is WaGa. The test is described as above. The note with it: MCC and control cell lines, CellTiter-Glo viability, 72 h; series mostly up to 46 µM. Summed up: as §1
For test [3], the system named is C33A. The test is described as follows: Primary qHTS to identify gynecologic anti-cancer compounds using libraries of approved drugs and bioactive compounds (AID 1345084). Note: nearly all actives have a fitted effect of over 55% in size. The conditions noted are these: Gynecologic cancer cell panel viability, ATPlite luminescence, 48 h; series mostly up to 57.5 µM. Summed up: (§2)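 Five-concentration response, 48 h; readout is ATP-driven luciferase luminescence.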

Test [4] relates to CAOV3. The description is as above. The conditions noted are these: Gynecologic cancer cell panel viability, ATPlite luminescence, 48 h; series mostly up to 57.5 µM. The gist of the method:
as §2
For orientation: Cellular ATP, detected with luciferase, serves as a proxy for viable cell number.

The test system of test [5] is CASKI. The test is described as above. The note with it: Gynecologic cancer cell panel viability, ATPlite luminescence, 48 h; series mostly up to 57.5 µM. The gist of the method: as §2
Test [6] concerns Es-2. The test is described as above. The note with it: Gynecologic cancer cell panel viability, ATPlite luminescence, 48 h; series mostly up to 57.5 µM. Summed up: as §2
The test system of test [7] is HeLa. Described as above. The conditions noted are these: Gynecologic cancer cell panel viability, ATPlite luminescence, 48 h; series mostly up to 57.5 µM. Summed up: as §2
The test system of test [8] is Hek293T. Described as above. The note with it: Gynecologic cancer cell panel viability, ATPlite luminescence, 48 h, control line for the selectivity index; series mostly up to 57.5 µM. Summed up: as §2
For test [9], the system named is JEG-3. Described as above. The conditions noted are these: Gynecologic cancer cell panel viability, ATPlite luminescence, 48 h; series mostly up to 57.5 µM. Summed up:
as §2

The test system of test [10] is OV90. The test is described as above. The note with it: Gynecologic cancer cell panel viability, ATPlite luminescence, 48 h; series mostly up to 57.5 µM. Summed up:
as §2

Test [11] deals with PA-1. The test is described as above. The conditions noted are these: Gynecologic cancer cell panel viability, ATPlite luminescence, 48 h; series mostly up to 57.5 µM. The gist of the method: as §2
Test [12] has as its system SKOV3. The test is described as above. The conditions noted are these: Gynecologic cancer cell panel viability, ATPlite luminescence, 48 h; series mostly up to 57.5 µM. Summed up: as §2
Test [13] concerns Tov-21-G. The test is described as above. The note with it: Gynecologic cancer cell panel viability, ATPlite luminescence, 48 h; series mostly up to 57.5 µM. Summed up: as §2
In test [14] the test system is Tov112D. The description is as above. The note with it: Gynecologic cancer cell panel viability, ATPlite luminescence, 48 h; series mostly up to 57.5 µM. The gist of the method: as §2
A short description of test [15]: Drug repurposing screens with cells derived from glioblastoma tumor samples (AID 1345199). Note: nearly all actives have a fitted effect of over 40% in size. The note with it: GBM patient neurospheres viability, ATP luminescence, 48 h. The gist of the method: (§3)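 Four patient lines of CD133+ GBM neurospheres were screened at several concentrations; hits were retested in those lines plus three slower-growing GBM lines, using 48-hour treatment and ATP-based viability.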

The subject of test [16] is astro. The description is as above. The conditions noted are these: viability, ATP luminescence, 48 h; series mostly up to 45.9 µM. Summed up: as §3

Where “and” joins values, the source holds several entries; their conditions need not be identical. Equal values may be shown once. Inconclusive results are not listed. Some compounds were tested as several samples or in several runs, with calls that do not always agree. Unmarked numbers belong to inactive results. Calls of active or inactive are those of the source. Calls come from the whole dose curve; as a rule, active = well fitted curve in the direction sought with a large enough effect; inconclusive = small, poorly fitted or top-dose-only effect, or another doubt; inactive = no such curve, though single readings can be large; an effect the other way counts as inactive or inconclusive.
% is set by controls: 0 for no effect and ±100 for the full control effect; potency is the fitted concentration of half-maximal effect.

Consider `Cc1ccnc(NS(=O)(=O)c2ccc(NC(=O)Nc3ccc(S(=O)(=O)Nc4nccc(C)n4)cc3)cc2)n1`, for which the Potency entry in test [1], in test [2], in test [3], in test [4], in test [5] and in test [6] was “inactive” in each case. Besides, the Potency result in test [7], in [8], in test [9], in test [10], in [11] and in test [12] was “inactive” each time. Also, the Potency entry in [13] and in test [14] was “inactive” each time.

For `Cn1c(=O)c(F)c(Nc2ccc(I)cc2F)c2c(=O)n(C[C@@H](O)CO)cnc21`, the Potency result in test [1] and in test [2] was “inactive” throughout.

For the compound `O=c1n(CCCN2CCN(c3cccc(Cl)c3)CC2)nc2ccccn12`, the Potency entry in test [1], in [2], in test [3], in test [4], in [5] and in test [6] was “inactive” each time. In addition, the Potency entry in [7], in test [8], in test [9], in [10], in [11] and in test [12] was “inactive” each time. For the same compound, the Potency result in [13], in test [14] and in test [16] was “inactive” in each case. Further, the activity, negative = cell killing in test [15] (at 20 µM (top of the series), tumour line C) is -4.25%; in [15] (at 21.2 µM (top of the series), tumour line B), -8.69%; in test [15] (at 21.2 µM (top of the series), tumour line D), 3.95%.

In the case of `COc1cc2nccc(Oc3ccc(NC(=O)NC4CC4)c(Cl)c3)c2cc1C(N)=O`, the Potency in test [1] is 18.7 µM (active); in test [2], 1.48 µM (active). In addition, the Potency entry in test [3], in [4], in [5], in [6], in [7] and in test [8] was “inactive” each time. Moreover, the Potency result in [9], in test [10], in test [11], in test [12], in [13] and in [14] was “inactive” each time.

Regarding `Cc1c(CCOc2ccc(C(=O)O)cc2)c2cc(Cl)ccc2n1C(c1ccccc1)c1ccccc1`, the Potency entry in test [1] and in test [2] was “inactive” throughout.

Take `O=C1[C@H](Cc2ccc(O)cc2)N2C(=O)CCN(C(=O)NCc3ccccc3)[C@H]2CN1Cc1cccc2ccccc12`: the Potency in [1] is 4.69 µM (active); in test [2], 13.2 µM (active).

For the compound `CCC(C)n1ncn(-c2ccc(N3CCN(c4ccc(OC[C@H]5CO[C@](Cn6cncn6)(c6ccc(Cl)cc6Cl)O5)cc4)CC3)cc2)c1=O` (some centres undefined), the Potency entry in [1], in test [2], in [3], in test [4], in test [5] and in [6] was “inactive” throughout. Moreover, the Potency entry in test [7], in [8], in test [9], in test [10], in test [11] and in [12] was “inactive” each time. The Potency entry in test [13] and in [14] was “inactive” each time.

Consider `CCOC(=O)N[C@@H]1CC[C@@H]2[C@@H](C1)C[C@H]1C(=O)O[C@H](C)[C@H]1[C@@H]2C=Cc1ccc(-c2cccc(F)c2)cn1`, for which the Potency result in test [1] and in test [2] was “inactive” in each case.

As for `COCCNCCCn1c(C(=O)CF)c(-c2ccc(C)cc2)c2c(N)ncnc21`, the Potency result in test [1] and in test [2] was “inactive” each time.

Consider `COc1nc(-c2ccc3c(c2)OCO3)n(-c2ccc(NC(=O)CSc3ccccc3)cc2)n1`, for which the Potency result in test [1], in test [2], in [3], in [4], in [5] and in test [6] was “inactive” throughout. Also, the Potency entry in test [8], in test [9], in test [10], in test [11], in test [12] and in [13] was “inactive” in each case. Besides, the Potency result in [14] was “inactive”.

`Cc1csc(NC(=O)c2sc3nc4c(c(C(F)(F)F)c3c2N)CCC4)n1`: the Potency result in test [1] and in test [2] was “inactive” throughout. Besides, the Potency in [4] is 1.12 µM (active); in test [6], 2.51 µM (active); in [7], 2.82 µM (active); in test [8], 3.55 µM (active); in test [10], 12.6 µM (active); in test [13], 3.55 µM (active). For the same compound, the Potency in test [14] is 11.2 µM (active).

`CCOC(=O)C1=C[C@]2(CC)CCCN3CCc4c(n1c1ccccc41)[C@@H]32`: the Potency result in [1], in test [2], in [3], in [4], in test [5] and in test [6] was “inactive” each time. Also, the Potency entry in [7], in test [8], in test [9], in [10], in test [11] and in test [13] was “inactive” throughout. In addition, the Potency result in [14] and in [16] was “inactive” in each case. Further, the activity, negative = cell killing in [15] (at 45.9 µM (top of the series), tumour line B) is -28.2% and -25.8%. Also, the Potency in test [15] (tumour line A) was 4.47 µM (active); in test [15] (tumour line D), 10 µM (active).

The record behind these values is PubChem BioAssay (NCATS).
